According to PubChem BioAssay (NCATS):
Records with an inconclusive call do not appear. Entries that show only a call come without a potency. Activity calls are given as the source filed them. The call rests on the fitted dose curve; in most records, active means well fitted curve in the direction sought with a large enough effect; inconclusive means small, poorly fitted or top-dose-only effect, or another doubt; inactive means no such curve, though single readings can be large; an effect the other way counts as inactive or inconclusive.

Key:
[1] = target: Endonuclease 4 (Escherichia coli (strain K12)) (UniProt P0A6C1); experiment: Counterscreen for APE1 Inhibitors: qHTS Validation Assay for Inhibitors of Endonuclease IV (AID 1708)
How it was run: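 Enzyme (2 nM) + compound, 15 min RT; add 50 nM TAMRA/BHQ-2 THF-site dsDNA; kinetic read ex525/em598, 3 reads/60 s; activity = read 3 − read 1. Buffer Tris pH 7.5, 50 mM NaCl, 2 mM MgCl2, DTT, Tween-20.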

[2] = qHTS for differential inhibitors of proliferation of Plasmodium falciparum line 7G8 (AID 1815);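 further: potency means the concentration at half of the fitted maximal effect; parasite growth measured after three days of incubation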
[3] = qHTS for differential inhibitors of proliferation of Plasmodium falciparum line GB4 (AID 1816); conditions: Potency: Plasmodium falciparum GB4 proliferation inhibition;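 further: potency means the concentration at half of the fitted maximal effect; parasite growth measured after 72 h incubation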
[4] = qHTS for differential inhibitors of proliferation of Plasmodium falciparum line 3D7 (AID 1876); further: potency means the concentration at half of the fitted maximal effect
[5] = qHTS for differential inhibitors of proliferation of Plasmodium falciparum line D10 (AID 1877);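 further: potency means the concentration at half of the fitted maximal effect; parasites grown with compound for 72 h before DNA staining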
[6] = qHTS for differential inhibitors of proliferation of Plasmodium falciparum line Dd2 (AID 1882); conditions: Potency: Plasmodium falciparum Dd2 proliferation inhibition; further: series mostly up to about 29 µM; nearly all actives have a fitted effect of over 65% in size
How it was run: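 SYBR Green DNA fluorescence (ex 485, em 535 nm) after overnight lysis quantifies parasite growth; compound exposure lasted 72 h at 37 C on infected red cells at 2.5% hematocrit, 0.3% parasitemia (final). Artemisinin 0.29 uM and vehicle wells define normalization.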

[7] = qHTS for differential inhibitors of proliferation of Plasmodium falciparum line W2 (AID 1883); conditions: Potency: Plasmodium falciparum W2 proliferation inhibition;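 further: potency means the concentration at half of the fitted maximal effect; parasites grown with compound for 72 h before lysis and staining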
[8] = qHTS for differential inhibitors of proliferation of Plasmodium falciparum line HB3 (AID 1886); conditions: Potency: Plasmodium falciparum HB3 proliferation inhibition;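 further: potency means the concentration at half of the fitted maximal effect; parasites grown with compound for 72 h before SYBR Green readout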
[9] = target: Ferritin light chain (Equus caballus) (UniProt P02791); experiment: qHTS Validation Assay for Identification of Novel General Anesthetics (AID 2323); further: series mostly up to about 77 µM
Ferritin light chain (Equus caballus), sequence (P02791 2-175 limits assumed): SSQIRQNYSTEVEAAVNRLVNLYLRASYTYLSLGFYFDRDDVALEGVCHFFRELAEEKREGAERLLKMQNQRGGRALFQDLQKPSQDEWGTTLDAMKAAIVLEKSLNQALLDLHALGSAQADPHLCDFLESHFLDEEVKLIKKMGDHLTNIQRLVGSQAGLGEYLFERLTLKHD
How it was run: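 10 uM horse-spleen apoferritin + 1-AMA (50% saturated, PBS); cpd pin-transferred, 10 min RT. Ex 380/Em 535 nm endpoint. Activity normalized between free 1-AMA and 1-AMA/apoferritin; 4-parameter Hill fit of concentration-response.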

[10] = target: ATP-dependent DNA helicase Q1 (Homo sapiens) (UniProt P46063); experiment: qHTS Validation Assay for Inhibitors of RecQ-Like Dna Helicase 1 (RECQ1) (AID 2353)
ATP-dependent DNA helicase Q1 (Homo sapiens), sequence (P46063 whole entry, looked up): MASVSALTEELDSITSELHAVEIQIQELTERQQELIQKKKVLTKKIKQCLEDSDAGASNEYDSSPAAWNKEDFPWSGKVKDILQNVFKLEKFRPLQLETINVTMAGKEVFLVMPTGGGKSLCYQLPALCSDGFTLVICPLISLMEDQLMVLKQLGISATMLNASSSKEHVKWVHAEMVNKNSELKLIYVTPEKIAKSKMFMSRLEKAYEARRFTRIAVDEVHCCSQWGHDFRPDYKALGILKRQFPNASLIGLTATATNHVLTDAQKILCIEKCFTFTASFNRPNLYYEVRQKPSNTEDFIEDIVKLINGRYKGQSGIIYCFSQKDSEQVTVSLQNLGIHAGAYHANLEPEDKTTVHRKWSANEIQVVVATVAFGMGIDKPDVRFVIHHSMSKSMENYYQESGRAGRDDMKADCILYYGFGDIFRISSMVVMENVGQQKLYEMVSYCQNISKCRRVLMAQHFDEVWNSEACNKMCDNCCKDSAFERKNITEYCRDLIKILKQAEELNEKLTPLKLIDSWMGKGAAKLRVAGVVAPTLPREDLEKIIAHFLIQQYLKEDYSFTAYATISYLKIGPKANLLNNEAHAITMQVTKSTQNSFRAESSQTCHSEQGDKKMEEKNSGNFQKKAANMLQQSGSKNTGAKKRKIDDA
How it was run: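 RECQ1T1 50 nM; forked duplex (20 bp + 30-nt ss tails) 200 nM, ATP 2 mM final; pH 8.0, 2 mM MgCl2, 2.5 ug/ml poly(dI-dC); 15 min compound preincubation; discontinuous kinetic read over 2 h at RT.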

[11] = target: RecQ-like DNA helicase BLM (Homo sapiens) (UniProt P54132); experiment: qHTS Validation Assay for Inhibitors of Bloom's syndrome helicase (BLM) (AID 2364)
RecQ-like DNA helicase BLM (Homo sapiens), sequence (P54132 whole entry, looked up): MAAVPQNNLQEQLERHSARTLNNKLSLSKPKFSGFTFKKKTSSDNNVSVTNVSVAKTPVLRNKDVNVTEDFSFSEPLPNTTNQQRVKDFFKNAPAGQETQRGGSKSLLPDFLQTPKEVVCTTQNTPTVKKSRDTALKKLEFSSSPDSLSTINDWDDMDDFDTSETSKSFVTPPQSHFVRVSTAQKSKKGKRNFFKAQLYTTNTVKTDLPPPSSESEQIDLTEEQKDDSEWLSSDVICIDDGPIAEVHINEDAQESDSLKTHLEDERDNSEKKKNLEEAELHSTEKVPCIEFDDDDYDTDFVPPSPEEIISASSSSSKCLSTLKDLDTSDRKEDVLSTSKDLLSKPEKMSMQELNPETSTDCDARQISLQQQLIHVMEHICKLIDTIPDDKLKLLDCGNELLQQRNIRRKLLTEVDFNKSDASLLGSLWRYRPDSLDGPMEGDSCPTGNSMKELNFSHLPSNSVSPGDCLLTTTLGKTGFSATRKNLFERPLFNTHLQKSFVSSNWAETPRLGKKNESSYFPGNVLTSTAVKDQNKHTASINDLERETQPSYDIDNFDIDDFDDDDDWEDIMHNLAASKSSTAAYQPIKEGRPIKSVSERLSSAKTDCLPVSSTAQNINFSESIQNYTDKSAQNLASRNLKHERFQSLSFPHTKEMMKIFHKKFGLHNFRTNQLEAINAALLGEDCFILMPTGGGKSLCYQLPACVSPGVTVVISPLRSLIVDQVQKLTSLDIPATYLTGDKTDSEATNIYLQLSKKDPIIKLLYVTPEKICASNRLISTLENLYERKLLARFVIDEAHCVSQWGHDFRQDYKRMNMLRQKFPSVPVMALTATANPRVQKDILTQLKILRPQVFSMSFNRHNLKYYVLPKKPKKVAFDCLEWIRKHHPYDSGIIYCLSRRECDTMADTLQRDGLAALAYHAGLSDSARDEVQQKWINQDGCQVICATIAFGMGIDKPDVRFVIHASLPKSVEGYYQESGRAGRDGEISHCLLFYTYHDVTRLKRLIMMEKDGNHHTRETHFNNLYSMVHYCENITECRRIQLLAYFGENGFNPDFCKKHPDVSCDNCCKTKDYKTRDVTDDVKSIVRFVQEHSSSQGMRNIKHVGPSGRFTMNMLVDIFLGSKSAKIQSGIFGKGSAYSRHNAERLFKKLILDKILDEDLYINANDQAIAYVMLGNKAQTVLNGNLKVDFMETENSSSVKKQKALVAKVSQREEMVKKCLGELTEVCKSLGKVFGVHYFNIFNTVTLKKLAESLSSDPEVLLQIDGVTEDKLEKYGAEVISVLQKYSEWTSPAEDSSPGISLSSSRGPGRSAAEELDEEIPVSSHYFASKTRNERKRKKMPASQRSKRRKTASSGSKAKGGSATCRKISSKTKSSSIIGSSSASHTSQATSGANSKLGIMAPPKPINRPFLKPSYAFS
How it was run: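 BLM 50 nM in 25 mM Tris-HCl pH 8.0, 5 mM NaCl, 2 mM MgCl2, 1 mM DTT, 0.01% Tween-20, 2.5 ug/ml poly(dI-dC); 15 min cpd preinc, RT. Start: 200 nM forked DNA + 2 mM ATP (final). TAMRA read, 2 reads 2 h apart.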

[12] = Validation screen for small molecules that induce DNA re-replication in MCF 10A normal breast cells (AID 463097); further: nearly all actives have a fitted effect of over 60% in size
How it was run: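 250 MCF 10A cells/well; compound pin-transferred; 48 hr, 37 C, 5% CO2; Hoechst 40 min; imaged 405/500-530 nm. Hits = more high-intensity nuclei.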

[13] = Quantitative high throughput screen for delayed death inhibitors of the malarial parasite plastid, 96 hour incubation (AID 488745); further: potency means the concentration at half of the fitted maximal effect; nearly all actives have a fitted effect of over 70% in size
How it was run: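 Readout is firefly luciferase luminescence from an integrated reporter in P. falciparum; lower signal marks inhibited growth. Cultures at 2% hematocrit and 0.1% parasitemia were treated with compound across two generations (96 h, 37 C, 5% CO2).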

[14] = target: M-phase phosphoprotein 8 (Homo sapiens) (UniProt Q99549); experiment: qHTS Validation Assay for Inhibitors for MPP8 Chromodomain Interactions with Methylated Histone Tails (AID 488949);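 further: AlphaScreen signal from MPP8 chromodomain bound to biotinylated H3K9me3 peptide; top concentration of the series differs between compounds; nearly all actives have a fitted effect of over 55% in size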
M-phase phosphoprotein 8 (Homo sapiens), sequence (Q99549 whole entry, looked up): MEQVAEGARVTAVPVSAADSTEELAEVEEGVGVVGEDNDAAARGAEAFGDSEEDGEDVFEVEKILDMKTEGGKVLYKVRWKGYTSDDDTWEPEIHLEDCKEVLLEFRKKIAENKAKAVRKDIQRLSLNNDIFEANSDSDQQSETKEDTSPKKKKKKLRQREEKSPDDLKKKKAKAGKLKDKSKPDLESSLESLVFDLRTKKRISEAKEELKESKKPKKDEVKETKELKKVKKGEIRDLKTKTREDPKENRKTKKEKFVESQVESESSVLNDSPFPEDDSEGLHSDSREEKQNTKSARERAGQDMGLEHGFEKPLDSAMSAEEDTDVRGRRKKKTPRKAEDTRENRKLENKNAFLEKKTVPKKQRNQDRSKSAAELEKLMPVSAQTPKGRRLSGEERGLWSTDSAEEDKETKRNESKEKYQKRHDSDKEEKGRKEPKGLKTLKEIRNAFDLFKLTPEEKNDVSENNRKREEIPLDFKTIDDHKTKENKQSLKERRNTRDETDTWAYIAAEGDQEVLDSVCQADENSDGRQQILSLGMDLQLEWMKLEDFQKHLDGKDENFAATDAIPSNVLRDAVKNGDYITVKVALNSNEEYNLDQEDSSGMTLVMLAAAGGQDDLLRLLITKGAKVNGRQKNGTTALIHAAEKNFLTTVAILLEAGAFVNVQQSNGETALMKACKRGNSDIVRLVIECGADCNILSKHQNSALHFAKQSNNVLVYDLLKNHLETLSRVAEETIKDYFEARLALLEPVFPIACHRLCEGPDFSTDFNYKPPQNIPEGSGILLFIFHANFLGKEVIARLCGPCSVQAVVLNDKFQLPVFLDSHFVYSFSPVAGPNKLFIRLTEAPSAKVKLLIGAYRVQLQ
How it was run: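 AlphaScreen read-out: streptavidin donor and nickel chelate acceptor beads (final 10 ug/mL), 30 min in the dark at RT. Complex of 50 nM MPP8 and 50 nM b-H3(1-18)K9me3 peptide had been exposed to compounds for 30 min beforehand.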

[15] = target: Transient receptor potential cation channel subfamily V member 1 (Homo sapiens) (UniProt Q8NER1); experiment: HTS Assay for Compounds that Act as Enhancers of the Vanilloid Receptor 1 (AID 488979)
Transient receptor potential cation channel subfamily V member 1 (Homo sapiens), sequence (Q8NER1 whole entry, looked up): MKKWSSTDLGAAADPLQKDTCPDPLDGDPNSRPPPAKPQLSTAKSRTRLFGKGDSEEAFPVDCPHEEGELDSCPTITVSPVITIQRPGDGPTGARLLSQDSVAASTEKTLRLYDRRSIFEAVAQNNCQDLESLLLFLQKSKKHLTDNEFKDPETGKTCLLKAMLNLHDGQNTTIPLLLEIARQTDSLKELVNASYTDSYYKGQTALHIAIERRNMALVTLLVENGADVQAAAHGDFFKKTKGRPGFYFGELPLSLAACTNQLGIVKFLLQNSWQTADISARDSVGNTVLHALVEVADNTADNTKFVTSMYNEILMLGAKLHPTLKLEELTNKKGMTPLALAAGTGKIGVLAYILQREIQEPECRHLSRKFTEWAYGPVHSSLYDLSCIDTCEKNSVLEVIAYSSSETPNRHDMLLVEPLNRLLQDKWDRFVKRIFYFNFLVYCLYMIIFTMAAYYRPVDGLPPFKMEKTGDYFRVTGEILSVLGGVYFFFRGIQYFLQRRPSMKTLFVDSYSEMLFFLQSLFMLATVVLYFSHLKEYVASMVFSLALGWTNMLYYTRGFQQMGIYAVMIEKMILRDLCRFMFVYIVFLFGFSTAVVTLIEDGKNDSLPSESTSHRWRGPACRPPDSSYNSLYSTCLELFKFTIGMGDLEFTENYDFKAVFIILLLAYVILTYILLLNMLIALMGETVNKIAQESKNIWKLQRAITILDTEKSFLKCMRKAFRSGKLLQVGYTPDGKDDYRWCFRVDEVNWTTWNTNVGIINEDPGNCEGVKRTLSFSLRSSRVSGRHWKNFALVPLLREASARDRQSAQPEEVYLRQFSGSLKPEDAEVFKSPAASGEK
How it was run: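 TRPV1-expressing cells loaded with Fluo-8 calcium dye; compounds added and calcium influx read kinetically for 3 min (agonist phase), then capsaicin at EC20 added and read 2 min more for enhancement. Fluorescence ex 480/em 520 nm.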

[16] = target: Galactokinase (Homo sapiens) (UniProt P51570); experiment: qHTS Validation Assay for Inhibitors of Human Galactokinase (GALK) (AID 493189)
Galactokinase (Homo sapiens), sequence (P51570 whole entry, looked up): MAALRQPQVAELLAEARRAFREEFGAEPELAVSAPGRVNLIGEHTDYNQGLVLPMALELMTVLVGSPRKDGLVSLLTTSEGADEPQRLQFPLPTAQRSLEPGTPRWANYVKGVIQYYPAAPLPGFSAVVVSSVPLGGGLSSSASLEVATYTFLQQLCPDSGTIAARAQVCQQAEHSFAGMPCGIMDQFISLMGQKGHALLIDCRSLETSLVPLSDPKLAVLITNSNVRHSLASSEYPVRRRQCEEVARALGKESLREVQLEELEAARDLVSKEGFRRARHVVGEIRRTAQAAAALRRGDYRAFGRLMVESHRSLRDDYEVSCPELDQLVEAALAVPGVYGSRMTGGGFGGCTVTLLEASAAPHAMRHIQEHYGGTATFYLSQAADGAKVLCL
How it was run: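 Luminescence from leftover ATP (Kinase-Glo Plus, 10 min) served as read-out after a 1 h room-temperature reaction of 5 nM GALK, 100 uM galactose and 35 uM ATP at pH8.0.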

[17] = Validation screen for small molecules that induce DNA re-replication in SW480 colon adenocarcinoma cells (AID 504364)
How it was run: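 Image-based qHTS: compounds were incubated with SW480 cells for 48 hr, nuclei stained with Hoechst, and per-nucleus fluorescence intensity scanned to flag cells with excess DNA content.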

[18] = target: DNA dC->dU-editing enzyme APOBEC-3G (Homo sapiens) (UniProt Q9HC16); experiment: qHTS for inhibitors of Vif-A3G interactions: Validation (AID 588379)
DNA dC->dU-editing enzyme APOBEC-3G (Homo sapiens), sequence (Q9HC16 whole entry, looked up): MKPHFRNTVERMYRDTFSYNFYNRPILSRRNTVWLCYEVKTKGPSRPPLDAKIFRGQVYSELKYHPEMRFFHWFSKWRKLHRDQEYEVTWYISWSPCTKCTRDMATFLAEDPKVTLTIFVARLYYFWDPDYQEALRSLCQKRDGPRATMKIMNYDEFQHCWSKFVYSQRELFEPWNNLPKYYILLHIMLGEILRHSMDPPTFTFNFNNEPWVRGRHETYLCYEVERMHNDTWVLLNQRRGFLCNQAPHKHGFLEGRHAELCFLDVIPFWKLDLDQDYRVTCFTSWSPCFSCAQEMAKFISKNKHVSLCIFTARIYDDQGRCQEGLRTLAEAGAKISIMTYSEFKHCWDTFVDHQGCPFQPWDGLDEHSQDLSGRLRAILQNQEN
How it was run: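 Yellow fluorescence (Ex 488, Em 500-530) of Vif-coexpressing HeLa A3G-eYFP cells, scanned by Acumen cytometer, reports blocked A3G degradation. Cells plated at 700/well overnight at 37 deg C before compound addition, then a further overnight compound incubation at 37 deg C.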

[19] = test system: Zika virus NS2B-NS3 protease; experiment: Primary screen GU AMC qHTS for Zika virus inhibitors (AID 1347154); further: nearly all actives have a fitted effect of over 70% in size
How it was run: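 Unlinked Zika NS2B hydrophilic domain/NS3 protease domain noncovalent complex (25 nM final) in 10 mM Tris-HCl pH 8.0, 0.01% Tween 20, with AMC peptide substrate. Fluorescence (ex 340, em 450 nm) change over 15 min, room temperature; percent inhibition fitted to 4-parameter Hill equation.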

[20] = Primary qHTS for small molecule stabilizers of the endoplasmic reticulum resident proteome: Secreted ER Calcium Modulated Protein (SERCaMP) assay (AID 1508630)
How it was run: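 The SH-SY5Y reporter protocol was run at 3 concentrations up to 38.3 uM (primary) or 11 concentrations (follow-up): 16 h compound, 100 nM thapsigargin for 4 h, then extracellular luciferase luminescence.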

## COc1[nH]c2ccc(F)cc2c1C(=O)OCC1CCN(CCNS(C)(=O)=O)CC1
[1]
  Potency: inactive
[2]
  Potency: 7.94 µM (active)
[3]
  Potency: 6.31 µM (active)
[4]
  Potency: 7.08 µM (active)
[5]
  Potency: 7.08 µM (active)
[6]
  Potency: inactive
[7]
  Potency: 10 µM (active)
[8]
  Potency: 5.01 µM (active)
[9]
  outcome: inactive
[10]
  Potency: inactive
[11]
  Potency: inactive
[12]
  Potency: inactive
[13]
  Potency: 14.7 µM (active)
[14]
  Potency: inactive
[15]
  outcome: inactive
[16]
  outcome: inactive
[17]
  outcome: inactive
[18]
  Potency: inactive
[19]
  Potency: inactive
[20]
  Potency: inactive
